Measurements reported in PubChem BioAssay (NCI).
The panel holds about 83,000 compounds, 20% with a hit somewhere; the sample as a whole holds those more often.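 Activity criterion: percent growth below 10, measured after cells in 96-well plates were exposed to a single compound concentration for 48 hours.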 Values without a mark were called inactive. The source made the active and inactive calls.

How the values were obtained:
Assay in all cases: NCI-60 one-dose screen, 48 h (100 = growth as untreated, 0 = no growth, -100 = all killed)
Conditions in all cases: 10 µM unless noted
[1] = test system: EKVX NSCLC
[2] = test system: SN12C renal
[3] = test system: UO-31 renal
[4] = test system: TK-10 renal
[5] = test system: ACHN renal
[6] = test system: CAKI-1 renal
[7] = test system: A498 renal
[8] = test system: CCRF-CEM leukemia
[9] = test system: MOLT-4 leukemia
[10] = test system: SR leukemia
[11] = test system: RPMI-8226 leukemia
[12] = test system: OVCAR-8 ovarian
[13] = test system: OVCAR-5 ovarian
[14] = test system: OVCAR-4 ovarian
[15] = test system: SK-OV-3 ovarian
[16] = test system: IGROV1 ovarian
[17] = test system: OVCAR-3 ovarian
[18] = test system: HS 578T breast
[19] = test system: NCI/ADR-RES ovarian

## COc1cc(C2CC(c3ccc(Cl)cc3)=NN2C=O)ccc1Oc1ccnc2cc(Cl)ccc12 (stereo not drawn)
[1]
  growth: 59%
[2]
  growth: 77.3%
[3]
  growth: 80.8%
[4]
  growth: 83%
[5]
  growth: 41%
[6]
  growth: 58.5%
[7]
  growth: 62.6%
[8]
  growth: 68.8%
[9]
  growth: 62%
[10]
  growth: 63.2%
[11]
  growth: 65.1%
[12]
  growth: 44.6%
[13]
  growth: 92.7%
[14]
  growth: 28.1%
[15]
  growth: 60%
[16]
  growth: 97%
[17]
  growth: 73.4%
[18]
  growth: 35.5%
[19]
  growth: 76.6%

## COc1ccc(-n2nc(C(=O)Nc3ccc(F)cc3)nc2-c2cc(OC)c(OC)c(OC)c2)cc1
[2]
  growth: 92.4%
[3]
  growth: 51.6%
[4]
  growth: 112%
[5]
  growth: 89.8%
[7]
  growth: 66.6%
[8]
  growth: 83.2%
[9]
  growth: 69.9%
[11]
  growth: 96.8%
[13]
  growth: 97.8%
[14]
  growth: 90.5%
[15]
  growth: 94.8%
[16]
  growth: 98.1%
[17]
  growth: 92.4%
[18]
  growth: 89.3%
[19]
  growth: 85%

## OC(CCCCCCCCC(O)CN1CCc2ccccc2C1)CN1CCc2ccccc2C1 (stereo not drawn)
[1]
  growth: 89.5%
[2]
  growth: 105%
[3]
  growth: 86.1%
[4]
  growth: 103%
[5]
  growth: 110%
[6]
  growth: 92.6%
[7]
  growth: 107%
[9]
  growth: 110%
[10]
  growth: 104%
[12]
  growth: 104%
[13]
  growth: 102%
[14]
  growth: 96.2%
[15]
  growth: 105%
[16]
  growth: 95.1%
[17]
  growth: 107%
[18]
  growth: 108%
[19]
  growth: 98.1%

## ClC1=NC(Cl)C(Cl)=N/C1=N\c1ncn[nH]1 (stereo not drawn)
[2]
  growth: 26.3%
[3]
  growth: -81.7% (active)
[4]
  growth: -75.9% (active)
[5]
  growth: -92.4% (active)
[6]
  growth: -75.9% (active)
[7]
  growth: 121%
[9]
  growth: -52.2% (active)
[10]
  growth: -60.4% (active)
[11]
  growth: -8.16% (active)
[12]
  growth: -1.21% (active)
[13]
  growth: 85%
[14]
  growth: -70.3% (active)
[15]
  growth: 66.3%
[16]
  growth: -50.2% (active)
[17]
  growth: -82.2% (active)
[18]
  growth: 123%
[19]
  growth: 91.9%

## O=C(Nc1cccc(-n2ccc3c(NC(=O)c4ccccc4)nccc32)c1)c1ccc(Cl)c(Cl)c1
[1]
  growth: -33.3% (active)
[2]
  growth: -83.8% (active)
[3]
  growth: -78.1% (active)
[5]
  growth: -75.9% (active)
[6]
  growth: -71.7% (active)
[7]
  growth: -2.71% (active)
[8]
  growth: -41.6% (active)
[11]
  growth: -51.3% (active)
[13]
  growth: -36.4% (active)
[14]
  growth: -88.7% (active)
[15]
  growth: 18.7%
[16]
  growth: -52.1% (active)
[17]
  growth: -81.3% (active)
[19]
  growth: -28.1% (active)

## CS(=O)(=O)c1ccc(Cl)c([N+](=O)[O-])c1
[1]
  growth: 104%
[2]
  growth: 107%
[3]
  growth: 5.92% (active)
[4]
  growth: 108%
[5]
  growth: 108%
[6]
  growth: -88.3% (active)
[7]
  growth: 106%
[9]
  growth: 53.2%
[10]
  growth: 18.6%
[11]
  growth: 70.3%
[12]
  growth: 107%
[13]
  growth: 108%
[14]
  growth: 111%
[15]
  growth: 104%
[16]
  growth: 38.5%
[17]
  growth: 9.6% (active)
[19]
  growth: 101%

## COc1cc(CN2CCC(N3CCCC3=O)c3ccccc32)cc(OC)c1OC (stereo not drawn)
[1]
  growth: 66.1%
[2]
  growth: 79.7%
[3]
  growth: 56%
[4]
  growth: 86.3%
[5]
  growth: 91.3%
[6]
  growth: 70.7%
[7]
  growth: 63.6%
[9]
  growth: 72.4%
[10]
  growth: 59.1%
[12]
  growth: 84.2%
[13]
  growth: 103%
[14]
  growth: 41.3%
[15]
  growth: 100%
[16]
  growth: 90.5%
[17]
  growth: 100%
[18]
  growth: 88.3%
[19]
  growth: 67.3%

## NNc1ccc(S(N)(=O)=O)cc1
[1]
  growth: 103%
[3]
  growth: 91.6%
[5]
  growth: 105%
[6]
  growth: 97.8%
[8]
  growth: 9.37% (active)
[9]
  growth: 102%
[11]
  growth: 82.4%
[13]
  growth: 102%
[14]
  growth: 110%
[15]
  growth: 104%
[16]
  growth: 110%
[17]
  growth: 111%
[18]
  growth: 110%
[19]
  growth: 94.2%

## CCN(CC)Cc1cc(Nc2ccnc3ccc(OC)cc23)ccc1O
[1]
  growth: 67.1%
[2]
  growth: 56.6%
[3]
  growth: 2.04% (active)
[4]
  growth: 49.6%
[5]
  growth: 35.1%
[7]
  growth: 45.6%
[8]
  growth: 55.5%
[9]
  growth: 29.7%
[12]
  growth: 28.4%
[13]
  growth: 55%
[14]
  growth: 55.3%
[15]
  growth: 73.6%
[16]
  growth: 23.8%
[17]
  growth: 50.8%
[18]
  growth: 77.2%
[19]
  growth: 35.8%

## CCCCCc1c(C)[nH]c(/C=C2\N=C(c3ccc[nH]3)C=C2Oc2ccc(OC)cc2)c1C
[2]
  growth: -88.6% [100 µM] (active)
[3]
  growth: -75.7% [100 µM] (active)
[4]
  growth: -60.2% [100 µM] (active)
[5]
  growth: -59.8% [100 µM] (active)
[6]
  growth: -73.9% [100 µM] (active)
[7]
  growth: -89.3% [100 µM] (active)
[9]
  growth: -34% [100 µM] (active)
[10]
  growth: -9.14% [100 µM] (active)
[11]
  growth: -37.7% [100 µM] (active)
[13]
  growth: -65.3% [100 µM] (active)
[14]
  growth: -99.7% [100 µM] (active)
[15]
  growth: -63.2% [100 µM] (active)
[16]
  growth: -70.6% [100 µM] (active)
[17]
  growth: -95% [100 µM] (active)
[19]
  growth: -78% [100 µM] (active)

## CCCCCCCCN=C(NCCCCCCCC)SCc1cccc2ccccc12
[1]
  growth: -66.4% (active)
[2]
  growth: -88.1% (active)
[3]
  growth: -57.2% (active)
[4]
  growth: -94.8% (active)
[5]
  growth: -91.8% (active)
[6]
  growth: -84.9% (active)
[7]
  growth: -80.4% (active)
[8]
  growth: -2.17% (active)
[9]
  growth: -11% (active)
[10]
  growth: -34.6% (active)
[11]
  growth: -42.1% (active)
[13]
  growth: -84.2% (active)
[14]
  growth: -91.7% (active)
[15]
  growth: -96.3% (active)
[16]
  growth: -55.5% (active)
[17]
  growth: -97.9% (active)
[18]
  growth: -55.3% (active)

## COc1cc(OC)c(C(=O)/C=C/c2cccc(OC(C)=O)c2)cc1CC=C(C)C
[1]
  growth: 107%
[2]
  growth: 62.1%
[4]
  growth: 162%
[5]
  growth: 74.9%
[6]
  growth: 241%
[7]
  growth: 120%
[8]
  growth: 9.5% (active)
[9]
  growth: 32%
[11]
  growth: 7.53% (active)
[13]
  growth: 107%
[14]
  growth: 75.1%
[15]
  growth: 102%
[16]
  growth: 59.2%
[17]
  growth: 37.7%
[18]
  growth: 99%
[19]
  growth: 72%

## CC(=O)Nc1ccc(/C=N/N2CCCCCC2)cc1
[1]
  growth: 98.8%
[2]
  growth: 83.3%
[3]
  growth: 93.9%
[4]
  growth: 114%
[5]
  growth: 79.1%
[6]
  growth: 92.7%
[7]
  growth: 108%
[8]
  growth: 106%
[9]
  growth: 102%
[11]
  growth: 116%
[13]
  growth: 96.7%
[14]
  growth: 99.1%
[15]
  growth: 99.9%
[16]
  growth: 111%
[17]
  growth: 99.4%
[18]
  growth: 96.3%
[19]
  growth: 103%

## ClCCn1cnc2c(SCc3ccccc3Cl)ncnc21
[1]
  growth: 66.8%
[2]
  growth: 44.8%
[4]
  growth: 34.4%
[5]
  growth: 38.4%
[6]
  growth: 47.6%
[7]
  growth: 39%
[8]
  growth: 24.2%
[9]
  growth: -28% (active)
[10]
  growth: -21.5% (active)
[12]
  growth: 47.5%
[13]
  growth: 69.6%
[14]
  growth: 81.7%
[15]
  growth: 46.1%
[17]
  growth: 35.9%
[19]
  growth: 54.6%

## Cc1cc2nc(CN)[nH]c2cc1C
[2]
  growth: 111%
[3]
  growth: 101%
[4]
  growth: 104%
[5]
  growth: 112%
[7]
  growth: 98.7%
[9]
  growth: 102%
[10]
  growth: 97.2%
[11]
  growth: 96.5%
[12]
  growth: 106%
[13]
  growth: 112%
[14]
  growth: 112%
[15]
  growth: 104%
[16]
  growth: 111%
[17]
  growth: 100%
[18]
  growth: 114%
[19]
  growth: 112%

## c1ccc(CCn2cccc2)nc1
[1]
  growth: 107%
[2]
  growth: 102%
[3]
  growth: 94.3%
[4]
  growth: 99.7%
[6]
  growth: 91.1%
[7]
  growth: 105%
[8]
  growth: 105%
[9]
  growth: 18.7%
[10]
  growth: 75.2%
[12]
  growth: 102%
[13]
  growth: 103%
[14]
  growth: 113%
[15]
  growth: 107%
[16]
  growth: 121%
[17]
  growth: 101%
[18]
  growth: 120%
[19]
  growth: 105%

## COc1cccc(/C=N\Nc2ccc([N+](=O)[O-])cn2)c1O
[1]
  growth: 83.9%
[2]
  growth: 55%
[3]
  growth: 26.9%
[4]
  growth: 73.5%
[5]
  growth: 28.5%
[6]
  growth: 27.8%
[7]
  growth: 39.8%
[8]
  growth: 79.3%
[9]
  growth: 58%
[10]
  growth: 48.3%
[11]
  growth: 62.6%
[12]
  growth: 10.6%
[13]
  growth: 104%
[14]
  growth: 29.5%
[15]
  growth: 68.7%
[16]
  growth: 36.2%
[17]
  growth: 8.54% (active)
[19]
  growth: 18.6%

## CCN(CC)CCCCCCCCNc1c2ccc(Cl)cc2nc2ccc(OC)cc12
[1]
  growth: -12.2% (active)
[2]
  growth: -19.7% (active)
[3]
  growth: -56.2% (active)
[5]
  growth: -58% (active)
[6]
  growth: -1.58% (active)
[7]
  growth: -92.5% (active)
[8]
  growth: -26.5% (active)
[9]
  growth: -45.8% (active)
[10]
  growth: -63.6% (active)
[11]
  growth: -43.8% (active)
[13]
  growth: -24% (active)
[14]
  growth: -49.8% (active)
[15]
  growth: -29.1% (active)
[16]
  growth: -9.45% (active)
[17]
  growth: -38.3% (active)
[19]
  growth: -29.8% (active)
